The source of these data is publication PMC4336329 (PLoS ONE, 2015).

The whole screen tested about 310,000 compounds, of which about 14,000 (4.5%) showed an effect of 50% or more. The effect is printed as a negative number. The entries come from a sample that favours strong results as a whole.
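Also: peak tail current of the secondary pulse compared with the same well before compound.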

For the experiment, the target named is human ether-à-go-go-related gene (hERG) potassium channel (human, UniProt Q12809). The experiment can be described thus: primary screen, population patch clamp on CHO cells stably expressing hERG; higher = less effect of the substance.
Chain of human ether-à-go-go-related gene (hERG) potassium channel (Q12809 whole entry, looked up): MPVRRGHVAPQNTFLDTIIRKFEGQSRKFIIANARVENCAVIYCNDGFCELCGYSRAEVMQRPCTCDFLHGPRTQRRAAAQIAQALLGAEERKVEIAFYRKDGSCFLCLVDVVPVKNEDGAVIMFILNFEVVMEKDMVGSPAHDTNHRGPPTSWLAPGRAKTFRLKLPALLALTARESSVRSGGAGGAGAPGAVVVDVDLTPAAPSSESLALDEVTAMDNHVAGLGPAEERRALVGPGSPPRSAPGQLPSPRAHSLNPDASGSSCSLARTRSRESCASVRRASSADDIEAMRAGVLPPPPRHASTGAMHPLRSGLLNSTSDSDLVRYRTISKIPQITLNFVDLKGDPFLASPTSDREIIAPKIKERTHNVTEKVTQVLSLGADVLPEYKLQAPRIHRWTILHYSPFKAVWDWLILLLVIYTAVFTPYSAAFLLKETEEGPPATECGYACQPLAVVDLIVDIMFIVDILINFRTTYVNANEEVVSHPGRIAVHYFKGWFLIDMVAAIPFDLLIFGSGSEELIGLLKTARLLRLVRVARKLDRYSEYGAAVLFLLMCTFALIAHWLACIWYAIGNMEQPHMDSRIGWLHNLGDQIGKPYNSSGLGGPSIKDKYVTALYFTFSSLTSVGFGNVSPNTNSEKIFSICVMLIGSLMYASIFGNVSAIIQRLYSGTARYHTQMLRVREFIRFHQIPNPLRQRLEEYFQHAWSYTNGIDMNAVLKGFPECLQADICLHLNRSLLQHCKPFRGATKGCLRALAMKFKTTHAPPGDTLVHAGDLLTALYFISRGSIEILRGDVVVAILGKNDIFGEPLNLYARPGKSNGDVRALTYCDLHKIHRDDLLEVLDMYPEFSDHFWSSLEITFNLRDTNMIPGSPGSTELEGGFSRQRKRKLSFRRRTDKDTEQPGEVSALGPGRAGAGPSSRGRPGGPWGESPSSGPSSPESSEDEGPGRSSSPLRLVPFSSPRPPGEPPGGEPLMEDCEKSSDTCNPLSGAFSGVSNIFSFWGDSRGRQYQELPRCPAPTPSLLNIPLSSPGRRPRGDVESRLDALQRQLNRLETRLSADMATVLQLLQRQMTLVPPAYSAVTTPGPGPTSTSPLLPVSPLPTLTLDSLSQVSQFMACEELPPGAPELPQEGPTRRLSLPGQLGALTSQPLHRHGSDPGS
In the case of `Cc1ccc(NC(=O)c2sc(Cl)nc2-c2ccccc2)cc1`, the “hERG current change (%, negative = inhibition) at 10uM” value is 18.2%.
Next, `COc1ccc(Cl)cc1NC(=O)CN1CCN(S(=O)(=O)N2CCC(C)CC2)CC1`: -32.1%.
Next, `CCCS(=O)(=O)N1CCN(Cc2ccc(OCc3ccccc3)c(OC)c2)CC1.O=C(O)C(=O)O`: -43.2%; `CCCCCCCCCCCCCCCC[n+]1cccc2ccccc21.[I-]`: -71.2%; `CCn1cc(C(=O)N2CCN(c3ccc(C(C)=O)cc3)CC2)c2cc(OC)c(OC)cc2c1=O`: -44.3%.
Next, `O=C(CN1CCCC1)Nc1ccccc1Sc1ccccc1`: -13.5%; `O=C(Nc1ccc2nc(-c3ccccn3)c(-c3ccccn3)nc2c1)N1CCOCC1`: 5.82%; `CCn1cc(C(=O)N2CCN(c3ccccc3F)CC2)c(=O)c2ccc(C)nc21`: -5.94%.
Regarding `CC1CCN(S(=O)(=O)c2cc(C(=O)N3CCN(c4ncccn4)CC3)ccc2Br)CC1`, the “hERG current change (%, negative = inhibition) at 10uM” value is reported as -72.4%.
Next, `NC[C@H]1O[C@H](O[C@H]2[C@H](O)[C@@H](O[C@H]3O[C@H](CO)[C@@H](O)[C@H](N)[C@H]3O)[C@H](N)C[C@@H]2N)[C@H](N)C[C@@H]1O.O=S(=O)(O)O`: 4.47%.
For the molecule `CC1CCCN(C(=O)COC(=O)C2CCN(S(=O)(=O)c3c(Cl)cccc3Cl)CC2)C1` (centres unmarked), the “hERG current change (%, negative = inhibition) at 10uM” value is listed as -39.4%.
Next, `CCCNNC(=O)C(O)(c1cccc(C)c1)c1cccc(C)c1`: -2.43%.
The figure for `Cc1nc2n(n1)C(c1ccccc1)C1=C(CC(c3ccco3)CC1=O)N2` (centres unmarked) is 11.4%; for `Cc1ccc(C(=O)N/C(=C\c2ccc(-c3ccc(Br)cc3)o2)C(=O)NC2CCS(=O)(=O)C2)cc1` (centres unmarked) it is -5.68%.
On to `Cc1ccc(-n2ncc3c2CCCC3NC(=O)c2ccoc2)cc1C` (centres unmarked), for which the “hERG current change (%, negative = inhibition) at 10uM” value is -79.2%.
Next, `Cc1ccc(CSc2nnc(C)c(=O)[nH]2)cc1`: 10.9%; `Cc1cccc(CN2C3=NCCCN3c3ccccc32)c1.Cl`: -57.4%.
The figure for `O=C(CCCn1c(=S)[nH]c2ccsc2c1=O)NCc1ccco1` is 18.8%; for `COc1ccc(-n2c(Cc3ccccc3)nnc2SCc2ccc([N+](=O)[O-])cc2)cc1` it is -68.4%; for `COc1ccccc1C(=O)NCC(=O)NC(C)CCc1ccccc1` (centres unmarked) it is 1.99%.
The figure for `Cc1ccc(NS(=O)(=O)c2ccc(-c3ccc(=O)[nH]n3)o2)cc1N(C)C` is 1.5%; for `Cc1ccc(NC(=O)C(CC(C)C)NC(=O)C2CCC(C)CC2)nc1` (centres unmarked) it is -6.68%; for `CN(Cc1ccccc1)Cc1c[nH]c2ccccc12` it is -16.5%.
For the molecule `Cc1cccc(OCC(=O)Nc2ccccc2N2CCCCC2)c1C`, the “hERG current change (%, negative = inhibition) at 10uM” value was -21.9%.
Next, `COc1ccc(N2CCN(C(=O)c3ccccc3Br)CC2)c([N+](=O)[O-])c1`: -65.5%; `COc1cc(Cl)c(C)cc1NC(=O)CSc1nnc(-c2ccccn2)n1Cc1ccco1`: -29.5%; `Cc1occc1-c1nnc(SCC(=O)c2ccccc2)n1CC1CCCO1` (centres unmarked): -8.58%.
The figure for `C#CCNC(=O)C1CCN(c2cc(C)nc(-c3ccccc3)n2)CC1` is -40.7%; for `Cl.N=c1sccn1CC(=O)N1CCc2ccccc21` it is -8.84%; for `CCn1cc(/C=C(\NC(=O)c2ccccc2OC)C(=O)NCCCN2CCOCC2)c2ccccc21` it is -7.61%.
Next, `COc1cccc(OC)c1C(=O)Nc1ccc(N2CCCC2)cc1`: 7.52%; `Cc1ccc2c(c1)nnn2C1CCN(S(=O)(=O)c2cccc(S(=O)(=O)N(C)C)c2)CC1`: -16.7%; `CCCCCCSc1nsc(N)n1`: -10.8%.
As to `O=C(N/N=C/c1cn(-c2ccccc2)nc1-c1cc2ccccc2o1)c1c[nH]c2ccccc12`, the “hERG current change (%, negative = inhibition) at 10uM” value is listed as 13.2%.
The figure for `CCOc1cc(N2CCOCC2)c(OCC)cc1NC(=O)c1nc2nc(C)cc(C)n2n1` is 18.4%.
Take `COc1ccc(Nc2ncnc3ccccc23)c(OC)c1.Cl`: the “hERG current change (%, negative = inhibition) at 10uM” value is given as -10.2%.
In the case of `CC1(C)CC(=O)C2=C(C1)OC1=C(C(=O)CC(C)(C)C1)C2c1ccccc1`, the “hERG current change (%, negative = inhibition) at 10uM” value is given as 16.9%.
As for `NC(=S)N/N=C/c1ccc([N+](=O)[O-])cc1`, the “hERG current change (%, negative = inhibition) at 10uM” value is recorded as -8.06%.
Turning to `Cc1ccccc1CNC(=O)CCC(=O)N1CCOc2ccccc21`, the “hERG current change (%, negative = inhibition) at 10uM” value was 7.41%.
Regarding `COc1ccc(N2CCN(c3ncnc4sc(C(=O)NCC5CCCO5)c(C)c34)CC2)cc1` (centres unmarked), the “hERG current change (%, negative = inhibition) at 10uM” value is -63.4%.
With `COc1ccc(N2CCN(C(=O)C3CCN(S(=O)(=O)c4c(C)noc4/C=C/N(C)C)CC3)CC2)cc1`, the “hERG current change (%, negative = inhibition) at 10uM” value is -53.8%.
Next, `CCN(CC)CCOc1nc(C)nc2c1oc1ccccc12.Cl`: -64.6%; `O=C(O)c1ccc(Nc2nc3c(s2)CCCC3)cc1`: -81.3%.
Next, `CCOC(=O)C1CCN(C2=NC(=O)/C(=C/c3ccc(OC)c(OC)c3)S2)CC1`: -17.8%; `CCN(CC)C(C(=O)Nc1ccc(C(C)C)cc1)c1ccc2c(c1)OCO2` (centres unmarked): -9.99%; `O=C(O)CCc1ccc(-c2cccs2)n1NC(=O)c1cccs1`: 22.3%.
The figure for `CCCOc1ccc(N2C(=O)CC(N3CCOCC3)C2=O)cc1` (centres unmarked) is -3.38%; for `Cc1cc(N2CCN(Cc3cn(C)nc3-c3ccccc3F)CC2)cc(C)n1` it is -35%.
For the molecule `Cc1cccc(C(=O)NN2C(=O)C3C(c4ccccc4)C=CC(c4ccccc4)C3C2=O)c1` (centres unmarked), the “hERG current change (%, negative = inhibition) at 10uM” value is reported as 3.83%.
Next, `O=C(c1ccc2c(c1)OCO2)C1CCCN(C(=O)NCc2ccccc2)C1` (centres unmarked): -14.3%.
